Test results reported in PubChem BioAssay AID2783 (National Center for Advancing Translational Sciences (NCATS), 2010).
Results filed as inconclusive are left out. Calls of active or inactive are those of the source. Calls come from the whole dose curve; as a rule, active = well fitted inhibition curve with a large enough effect in the polarisation, with a control signal flat (not every such curve was filed as active); inconclusive = small, poorly fitted or top-dose-only effect, or effect the other way, or a change in a side signal; inactive = no such curve, though single readings can be large or run the other way; the % refers to the polarisation. Where a SMILES comes first, the peptide text is derived from it. Bridges are numbered along the chain shown (N, C = ends). [ ]: non-standard residue; d: D form. The star is where a group is joined. ξ: configuration not given here. Octanoyl(6-Me) = CCC(C)CCCCC(=O)*; ξThr(3R) = C[C@@H](O)C(N)C(=O)O; dDab = NCC[C@@H](N)C(=O)O; Dab = NCC[CH](N)C(=O)O

Molecular target: Histone-lysine N-methyltransferase 2A (Homo sapiens) (UniProt Q03164)
Sequence (Q03164 whole entry, looked up): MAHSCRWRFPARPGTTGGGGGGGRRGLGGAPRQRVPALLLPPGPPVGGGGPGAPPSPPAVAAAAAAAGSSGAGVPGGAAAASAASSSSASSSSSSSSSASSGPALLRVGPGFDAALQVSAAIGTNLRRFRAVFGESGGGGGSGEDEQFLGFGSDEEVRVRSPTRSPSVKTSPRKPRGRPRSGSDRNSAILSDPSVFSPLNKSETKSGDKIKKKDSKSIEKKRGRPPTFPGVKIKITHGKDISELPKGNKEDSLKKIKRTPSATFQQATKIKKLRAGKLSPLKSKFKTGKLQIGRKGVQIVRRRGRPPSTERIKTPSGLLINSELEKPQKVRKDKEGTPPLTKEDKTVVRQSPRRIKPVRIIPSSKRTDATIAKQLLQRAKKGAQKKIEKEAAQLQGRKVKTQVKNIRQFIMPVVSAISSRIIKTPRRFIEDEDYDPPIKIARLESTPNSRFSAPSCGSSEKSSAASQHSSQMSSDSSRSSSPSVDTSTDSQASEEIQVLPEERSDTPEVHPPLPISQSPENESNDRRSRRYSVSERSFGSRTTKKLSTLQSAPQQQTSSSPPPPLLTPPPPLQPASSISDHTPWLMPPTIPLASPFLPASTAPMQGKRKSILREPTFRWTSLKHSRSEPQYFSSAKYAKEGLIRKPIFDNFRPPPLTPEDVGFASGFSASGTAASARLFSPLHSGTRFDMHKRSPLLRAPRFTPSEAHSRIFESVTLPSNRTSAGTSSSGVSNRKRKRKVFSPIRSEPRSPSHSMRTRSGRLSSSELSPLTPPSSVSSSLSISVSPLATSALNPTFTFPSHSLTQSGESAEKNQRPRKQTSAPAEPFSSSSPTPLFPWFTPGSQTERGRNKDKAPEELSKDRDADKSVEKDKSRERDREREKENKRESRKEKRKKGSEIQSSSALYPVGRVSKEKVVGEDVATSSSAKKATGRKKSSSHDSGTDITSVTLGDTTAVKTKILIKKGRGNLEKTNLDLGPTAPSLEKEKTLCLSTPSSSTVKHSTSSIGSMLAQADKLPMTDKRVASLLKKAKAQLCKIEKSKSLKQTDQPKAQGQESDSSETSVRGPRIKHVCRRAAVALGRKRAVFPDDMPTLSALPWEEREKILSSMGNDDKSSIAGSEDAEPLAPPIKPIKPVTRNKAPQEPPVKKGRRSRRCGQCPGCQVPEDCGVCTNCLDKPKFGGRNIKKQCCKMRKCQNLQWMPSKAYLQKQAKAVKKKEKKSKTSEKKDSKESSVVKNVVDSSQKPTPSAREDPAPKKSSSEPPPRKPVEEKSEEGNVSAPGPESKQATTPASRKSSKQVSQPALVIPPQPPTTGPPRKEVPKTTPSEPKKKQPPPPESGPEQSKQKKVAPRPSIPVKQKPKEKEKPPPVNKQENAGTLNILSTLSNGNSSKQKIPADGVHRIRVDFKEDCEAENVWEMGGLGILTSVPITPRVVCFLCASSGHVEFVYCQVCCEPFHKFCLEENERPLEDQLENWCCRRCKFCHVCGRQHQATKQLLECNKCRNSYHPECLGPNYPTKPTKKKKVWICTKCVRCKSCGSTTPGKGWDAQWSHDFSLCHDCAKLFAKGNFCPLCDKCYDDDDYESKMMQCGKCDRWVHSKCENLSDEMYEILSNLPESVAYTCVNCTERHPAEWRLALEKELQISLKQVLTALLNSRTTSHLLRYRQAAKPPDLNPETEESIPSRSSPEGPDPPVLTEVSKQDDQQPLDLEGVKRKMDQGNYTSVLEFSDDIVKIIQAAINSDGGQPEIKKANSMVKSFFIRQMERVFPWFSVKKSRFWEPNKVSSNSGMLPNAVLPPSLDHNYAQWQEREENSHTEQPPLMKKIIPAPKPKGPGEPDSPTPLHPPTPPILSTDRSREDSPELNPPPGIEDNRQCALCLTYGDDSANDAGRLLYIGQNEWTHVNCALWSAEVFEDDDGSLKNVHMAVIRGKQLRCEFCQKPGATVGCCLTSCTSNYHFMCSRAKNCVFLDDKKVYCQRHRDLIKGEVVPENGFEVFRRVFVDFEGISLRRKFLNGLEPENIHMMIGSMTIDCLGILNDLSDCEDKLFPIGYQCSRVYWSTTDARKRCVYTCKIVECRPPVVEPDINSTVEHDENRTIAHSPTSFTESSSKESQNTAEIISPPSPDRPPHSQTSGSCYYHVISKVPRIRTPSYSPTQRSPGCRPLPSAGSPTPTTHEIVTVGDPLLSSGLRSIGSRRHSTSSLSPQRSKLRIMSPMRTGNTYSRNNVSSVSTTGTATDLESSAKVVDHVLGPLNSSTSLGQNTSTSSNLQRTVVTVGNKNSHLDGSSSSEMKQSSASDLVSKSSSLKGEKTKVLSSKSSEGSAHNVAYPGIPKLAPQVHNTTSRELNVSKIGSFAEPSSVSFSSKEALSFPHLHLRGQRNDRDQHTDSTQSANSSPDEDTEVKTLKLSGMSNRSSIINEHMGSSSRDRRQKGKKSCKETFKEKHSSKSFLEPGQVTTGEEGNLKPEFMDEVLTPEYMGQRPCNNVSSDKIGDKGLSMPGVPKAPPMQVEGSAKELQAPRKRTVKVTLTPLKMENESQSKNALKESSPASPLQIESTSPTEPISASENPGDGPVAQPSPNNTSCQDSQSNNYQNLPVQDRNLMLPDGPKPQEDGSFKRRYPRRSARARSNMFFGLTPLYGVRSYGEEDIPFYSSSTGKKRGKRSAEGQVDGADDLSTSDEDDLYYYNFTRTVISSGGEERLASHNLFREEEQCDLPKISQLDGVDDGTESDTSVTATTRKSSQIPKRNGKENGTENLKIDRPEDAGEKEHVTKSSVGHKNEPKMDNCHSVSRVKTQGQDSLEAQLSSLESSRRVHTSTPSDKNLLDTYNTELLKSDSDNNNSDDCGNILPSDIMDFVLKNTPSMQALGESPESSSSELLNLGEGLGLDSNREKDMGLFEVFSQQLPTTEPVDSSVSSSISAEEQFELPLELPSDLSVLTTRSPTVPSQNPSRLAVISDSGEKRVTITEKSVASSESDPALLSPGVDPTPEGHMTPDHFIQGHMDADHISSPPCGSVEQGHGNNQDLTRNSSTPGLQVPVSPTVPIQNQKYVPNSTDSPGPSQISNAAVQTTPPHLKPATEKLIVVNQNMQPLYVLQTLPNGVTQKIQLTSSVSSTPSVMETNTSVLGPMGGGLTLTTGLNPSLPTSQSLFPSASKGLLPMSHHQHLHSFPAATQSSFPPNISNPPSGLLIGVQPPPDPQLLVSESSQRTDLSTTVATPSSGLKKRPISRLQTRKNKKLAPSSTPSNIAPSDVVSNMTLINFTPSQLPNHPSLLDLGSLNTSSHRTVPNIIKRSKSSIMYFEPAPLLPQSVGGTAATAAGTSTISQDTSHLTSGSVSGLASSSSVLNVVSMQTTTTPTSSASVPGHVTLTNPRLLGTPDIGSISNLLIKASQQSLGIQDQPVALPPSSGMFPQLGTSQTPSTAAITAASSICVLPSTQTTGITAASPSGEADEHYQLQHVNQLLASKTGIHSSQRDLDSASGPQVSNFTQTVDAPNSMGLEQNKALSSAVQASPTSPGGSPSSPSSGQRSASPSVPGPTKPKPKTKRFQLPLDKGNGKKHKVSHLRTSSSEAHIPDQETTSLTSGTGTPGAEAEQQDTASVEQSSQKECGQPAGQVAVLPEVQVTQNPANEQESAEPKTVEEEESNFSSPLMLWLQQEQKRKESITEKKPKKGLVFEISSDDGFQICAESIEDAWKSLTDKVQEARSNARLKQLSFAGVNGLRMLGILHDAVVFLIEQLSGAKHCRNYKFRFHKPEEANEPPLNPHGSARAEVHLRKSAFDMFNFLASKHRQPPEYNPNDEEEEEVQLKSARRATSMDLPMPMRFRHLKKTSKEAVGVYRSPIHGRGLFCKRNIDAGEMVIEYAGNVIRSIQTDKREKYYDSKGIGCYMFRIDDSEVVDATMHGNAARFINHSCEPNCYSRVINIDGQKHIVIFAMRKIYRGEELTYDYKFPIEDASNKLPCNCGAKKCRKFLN
Experiment: Confirmation of Inhibitors Targeting the Menin-MLL Interaction in MLL Related Leukemias: Competition With Fluorescein Labeled MLL-derived Peptide
Conditions: Fluorescence polarization, fluorescein-MLL peptide displacement from menin
Source text: qHTS Assay for Inhibitors Targeting the Menin-MLL Interaction in MLL Related Leukemias
NIH Chemical Genomics Center [NCGC]
NIH Molecular Libraries Probe Centers Network [MLPCN]
Assay Submitter (PI): Jolanta Grembecka, Tomasz Cierpicki, University of Virginia
Translocations of the MLL (Mixed Lineage Leukemia) gene are frequently found in human leukemias affecting both children and adults. Fusion of MLL to one of more than 60 genes results in generation of oncogenic proteins upregulating Hox genes, which are vital to blood cell development. Patients harboring fusion of the MLL gene suffer from aggressive leukemias and respond poorly to available therapies. All of the oncogenic fusion proteins have a preserved N-terminal fragment of MLL that has been identified to interact with menin. It has been recently discovered that association with menin is critical to the leukemogenic activity of the MLL fusion oncoproteins. Selective targeting of the menin-MLL interaction could provide an attractive therapeutic approach to develop novel drugs for MLL-related leukemias. Small molecules blocking the menin-MLL interaction should reverse the oncogenic potential of MLL fusion proteins.
We have developed and optimized a fluorescence polarization-based assay for the identification of Menin-MLL inhibitors. The assay was run employing two different MLL-derived peptides. The present assay uses a 12 amino acid peptide labeled with fluorescein at its N-terminus. This peptide consists of the menin high affinity binding motif from MLL and is potently bound by menin. Another peptide with a mutated sequence, labeled with Texas Red, was used in parallel as a less stringent screen for inhibitors.
The present assay was run to confirm the activity of hits from the primary screen.
The Menin protein, the MLL-wild type (w.t.) derived peptide (N-terminal 12 amino acids), the MLL-derived peptide labeled with Texas Red and the MLL-w.t. peptide labeled with Fluorescein were kindly supplied by laboratory of Dr. Jolanta Grembecka, University of Virginia. All protein and peptide solutions were stored in single use aliquots at -80C. The Eu3+ Cyrptate-conjugated mouse monoclonal antibody anti-6 Histidine (Eu3+-AB) and the Streptavidin-XL665 conjugate (XL665) were purchased from Cisbio International (Bedford, MA). All antibody and XL665 conjugate solution stocks were stored in single use aliquots at -20C. The Buffer components for all assays were purchased from Sigma-Aldrich (St. Louis, MO) and Invitrogen (Carlsbad, CA).
1. FP reaction buffer: 50 mM Tris-HCl pH 7.5, 50 mM NaCl, 1mM DTT.
Before use, 0.05% BSA is added.
2. Menin protein, MLL-w.t. labeled with fluorescein, MLL-mutant peptide labeled with texas red.
Stored in singe use aliquots at -80C.
3. MLL-w.t. unlabeled peptide as positive control: 10 uM final in FP buffer.
1. Prepare Menin at 200 nM, MLL-w.t.-fluorescein at 25 nM, and MLL-mutant-texas red at 50 nM mixture in FP buffer.
2. Prepare Menin at 200 nM, MLL-w.t.-fluorescein at 25 nM, MLL-mutant-texas red at 50 nM, and 10 uM MLL-w.t. unlabeled mixture in FP buffer.
3. Prepare MLL-w.t.-fluorescein at 25 nM and MLL-mutant-texas red at 50 nM mixture in FP buffer.
3. Dispense 4 ul per well of reagent in step 1 in columns 2, 4 - 48 in a black 1536 well plate, dispense 4 ul per well of reagents from steps 2 and 3 in columns 1 and 3 respectively. Incubate plate at ambient for 15 minutes.
4. Transfer 23 nl per well of compound to plate and incubate at ambient for 1 hr.
5. Read fluorescence polarization for each label using the PerkinElmer Envision.
Envision protocol for fluorescein: FITC FP Dual Enh Mirror, Excitation filter 480, Emission filter (1) P-pol 535, Emission filter (2) S-pol 535
Envision protocol for texas red: FP Dual Enh Mirror, Excitation filter 555, Emission filter (1) P-pol 632, Emission filter (2) S-pol 632
Potency is the fitted concentration of half-maximal effect.

Row | Compound | Potency
1 | CCC[n+]1c2ccccc2cc2ccccc21 | 63.2 µM (active)
2 | CCCC(c1nnnn1Cc1ccco1)N1CCN(C2CCCC2)CC1 (configuration not stated) | 126 µM (active)
3 | C[C@H](NC(=O)c1cc2c(cn1)[nH]c1ccccc12)C(=O)O | 71 µM (active)
4 | CCC(c1nnnn1Cc1ccc(F)cc1)N1CCN(C2CCCCC2)CC1 (configuration not stated) | 126 µM (active)
5 | CCCC[n+]1c2ccccc2cc2ccccc21 | 63.2 µM (active)
6 | Cc1cc2c(N)cccc2nn1 | 141 µM (active)
7 | c1cc(CN2CCCNCCNCCCNCC2)ccc1CN1CCCNCCNCCCNCC1 | 31.6 µM (active)
8 | CCC(C)CCCCC(=O)NC(CCN)C(=O)NC(C(=O)NC(CCN)C(=O)NC1CCNC(=O)C(C(C)O)NC(=O)C(CCN)NC(=O)C(CCN)NC(=O)C(CC(C)C)NC(=O)C(Cc2ccccc2)NC(=O)C(CCN)NC1=O)C(C)O (configuration not stated) ({Octanoyl(6-Me)}-[Dab]T[Dab][Dab][Dab]FL[Dab][Dab]T; lactam 4-C; configuration not given here) | 10 µM (active)
9 | NC(=NCCCCCCN=C(N)/N=C(\N)Nc1ccc(Cl)cc1)/N=C(\N)Nc1ccc(Cl)cc1 | 141 µM (active)
10 | CCc1cc2c(N3CCN(C(=O)c4ccco4)CC3)ncnc2s1 | 63.1 µM (active)
11 | O=C(C[N+]12CC[N+](CC(=O)c3ccc(F)cc3)(CC1)CC2)c1ccc(F)cc1 | 79.4 µM (active)
12 | CCOc1cc(CNCCc2ccc(S(N)(=O)=O)cc2)ccc1OCc1ccccc1 | 126 µM (active)
13 | N=C1c2ccccc2CN1c1ccc(N2CCOCC2)c(S(=O)(=O)Nc2ccc(Cl)cc2)c1 | 71 µM (active)
14 | NC(=O)[C@@H]1CCCNc2c(I)cc([N+](=O)[O-])cc2C(=O)N[C@@H](CCCN=C(N)N)C(=O)N[C@@H](CCCN=C(N)N)C(=O)N1 | 251 µM (active)
15 | CC(=O)NC1C(=O)N(CCN2CCOCC2)c2ccc(C)cc21 (configuration not stated) | 79.6 µM (active)
16 | CCC(C)CCCCC(=O)N[C@@H](CCN)C(=O)N[C@H](C(=O)N[C@@H](CCN)C(=O)N[C@H]1CCNC(=O)C([C@@H](C)O)NC(=O)[C@@H](CCN)NC(=O)[C@H](CCN)NC(=O)[C@H](CC(C)C)NC(=O)[C@@H](CC(C)C)NC(=O)[C@H](CCN)NC1=O)[C@@H](C)O (stereo partly drawn) ({Octanoyl(6-Me)}-[Dab]T[Dab][Dab][Dab][dL]L[Dab][dDab][ξThr(3R)]; lactam 4-C) | 12.6 µM (active)
17 | CC1(C)CN=C(N2CCN(c3ncnc4sc5c(c34)CCCC5)CC2)S1 | 22.4 µM (active)
18 | Cc1sc2ncnc(NC3CCN(Cc4ccccc4)CC3)c2c1C | 63.1 µM (active)
19 | CNC[C@H](CC1CCCCC1)NC[C@H](Cc1ccccc1)NCCC12CC3CC(CC(C3)C1)C2 | 79.4 µM (active)
20 | COc1ccccc1NS(=O)(=O)c1cc(N2Cc3ccccc3C2=N)ccc1N1CCOCC1 | 71 µM (active)
21 | COC(=O)[C@H](C)NC(=O)c1cc2c(cn1)[nH]c1ccccc12 | 50.2 µM (active)
22 | COc1ccc(Cn2nnnc2C(c2ccc3ncccc3c2)N2CCN(C3CCCCC3)CC2)cc1 (configuration not stated) | 200 µM (active)
